According to ChEMBL document CHEMBL4513149, “CO-ADD screening of MMV (CH) - MMV compounds” (2021):
Results with a measured potency or affinity are listed apart.

System: Staphylococcus aureus
Conditions: Concentration 20 uM; ASSAY_TEST Inhibition of Bacterial Growth; detection method Absorption (OD600); MEDIA CAMHB; plate type 384well; NBS; CORNING #3640; time 18 hr

Structure (SMILES)	Inhibition [%]
Cc1cc(NC(=O)c2ccc(S(=O)(=O)N(Cc3ccccc3)C(C)C)cc2)no1	10.98
O=C1N(Cc2cc3ccccc3s2)CC2CN(Cc3ccccc3)CCN12 (stereo not given)	3.35
CCC(C)NC(=O)c1ccc(NC(=O)C2(c3ccccc3)CCCC2)cc1 (stereo not given)	13.32
Cc1nc(-c2ccccn2)nc(NCCc2ccc(S(C)(=O)=O)cc2)c1Cl	4.78
Cc1cccc(-c2nc(Nc3ccncn3)c3sccc3n2)n1	21.43
CC(Oc1ccccc1)C(=O)Nc1nc(-c2ccccn2)cs1 (stereo not given)	40.18
CC1CCCN(C(=O)C(C)Nc2cc(Cl)ccc2N2CCOCC2)C1 (stereo not given)	20.88
CS(=O)(=O)c1cccc(-c2cnc3[nH]cc(-c4ccc(CCC(=O)O)cc4)c3c2)c1	21.11
COc1cccn2c(C(=O)N3CCCCC3)c(C(F)(F)F)nc12	18.98
O=C(Nc1cnc2ccccc2c1)c1cccc(-n2cnnn2)c1	5.61
CC(C)(C)c1cnc(NC(=O)c2ccccc2O)s1	23.8
O=C(C1CCCCC1)N1CC(=O)N2CCc3ccccc3C2C1 (stereo not given) [PRAZIQUANTEL]	18.11
CC(=O)Nc1ccc(NC(=O)c2cc(-c3cc(Cl)ccc3O)n[nH]2)cc1	5.62
Cc1[nH]c2cc(F)cc(F)c2c(=O)c1-c1ccc(Oc2ccc(OC(F)(F)F)cc2)cc1	11.17
CC(C)(C)OC(=O)N1CCC(Cn2nc(-c3cnc4ccccc4c3)c3c(N)ncnc32)CC1	18.54
O=C(Nc1cccc(-c2ccc(NCCCN3CCCC3)nc2)c1)c1ccccc1	10.81
O=C(Nc1nc(-c2ccccn2)cs1)C1CC1c1ccccc1F (stereo not given)	16.77
O=C(NCCN1CCCC1)c1cc(NCCCCN2CCC(F)(F)CC2)nc2ccc(Cl)cc12	22.5
CCCCN(CCCC)c1c(C#N)cc(S(=O)(=O)Nc2ccccc2)cc1C#N	3.78
O=C(c1cc2ccccc2o1)N1CCN(Cc2ccc3c(c2)OCO3)CC1	8.69

System: Escherichia coli
Conditions: Concentration 20 uM; ASSAY_TEST Inhibition of Bacterial Growth; detection method Absorption (OD600); MEDIA CAMHB; plate type 384well; NBS; CORNING #3640; time 18 hr

Structure (SMILES)	Inhibition [%]
CCN(CC)CCCCCCNc1cc(OC)cc2c(C)ccnc12.Cc1ccc(S(=O)(=O)O)cc1	7.48
CS(=O)(=O)c1ccccc1C(=O)N(Cc1ccccc1)c1ccccc1	5.13
N#Cc1nc(-c2ccccc2F)oc1NCCc1ccccc1	2.58
Cc1ccc(NC(=O)c2nc[nH]c2C(=O)Nc2nc3ccccc3[nH]2)c(C)c1	12.12
CCN(CC)CCCN1CCN(C(=O)c2cccc(-c3noc(C(F)(F)F)n3)c2)CC1	-1.62
CC1(COc2ccc(N3CCC(Oc4ccc(OC(F)(F)F)cc4)CC3)cc2)Cn2cc([N+](=O)[O-])nc2O1 (stereo not given)	11.79
N#Cc1ccc(-c2cnc(N)c(-c3ccc(C(N)=O)cc3)n2)cc1	7.7
Clc1ccc(-n2cc(COc3ccnc4ccccc34)nn2)cc1	8.78
O=C(NC1CC1)c1ccc(N2CCOc3ccc(Cl)cc32)s1	8.85
NC(=O)c1cc(Br)ccc1OCCOc1ccccc1	-2.13
COc1cc2ncnc(NC3CCN(Cc4ccccc4)CC3)c2cc1OC	-0.93
Nc1ncc(-c2ccc(C(F)(F)F)nc2)cc1-c1ccc(C(F)(F)F)nc1	7.53
CN1CCN(c2nccc3nc(-c4ccc(F)c(F)c4)[nH]c23)CC1	8.63
COc1ccccc1C(C)NCC(=O)Nc1cc(C(F)(F)F)ccc1Cl (stereo not given)	8.42
Cc1ccc(C(=O)Nc2ccc(S(=O)(=O)O)c3cc(S(=O)(=O)O)cc(S(=O)(=O)O)c23)cc1NC(=O)c1cccc(NC(=O)Nc2cccc(C(=O)Nc3cc(C(=O)Nc4ccc(S(=O)(=O)O)c5cc(S(=O)(=O)O)cc(S(=O)(=O)O)c45)ccc3C)c2)c1 [SURAMIN]	7.96
Cc1cc(NC(=O)c2ccc(S(=O)(=O)N(Cc3ccccc3)C(C)C)cc2)no1	6.09
O=C1N(Cc2cc3ccccc3s2)CC2CN(Cc3ccccc3)CCN12 (stereo not given)	-5.97
CCC(C)NC(=O)c1ccc(NC(=O)C2(c3ccccc3)CCCC2)cc1 (stereo not given)	-4.39

Structure (SMILES)	Inhibition [%]
Cc1nc(-c2ccccn2)nc(NCCc2ccc(S(C)(=O)=O)cc2)c1Cl	-2.55
Cc1cccc(-c2nc(Nc3ccncn3)c3sccc3n2)n1	8.12
CC(Oc1ccccc1)C(=O)Nc1nc(-c2ccccn2)cs1 (stereo not given)	-10.82
CC1CCCN(C(=O)C(C)Nc2cc(Cl)ccc2N2CCOCC2)C1 (stereo not given)	9.44
CS(=O)(=O)c1cccc(-c2cnc3[nH]cc(-c4ccc(CCC(=O)O)cc4)c3c2)c1	7.22
COc1cccn2c(C(=O)N3CCCCC3)c(C(F)(F)F)nc12	-2.18
O=C(Nc1cnc2ccccc2c1)c1cccc(-n2cnnn2)c1	-2.29
CC(C)(C)c1cnc(NC(=O)c2ccccc2O)s1	4.86
O=C(C1CCCCC1)N1CC(=O)N2CCc3ccccc3C2C1 (stereo not given) [PRAZIQUANTEL]	6.83
CC(=O)Nc1ccc(NC(=O)c2cc(-c3cc(Cl)ccc3O)n[nH]2)cc1	10.03
Cc1[nH]c2cc(F)cc(F)c2c(=O)c1-c1ccc(Oc2ccc(OC(F)(F)F)cc2)cc1	-0.95
CC(C)(C)OC(=O)N1CCC(Cn2nc(-c3cnc4ccccc4c3)c3c(N)ncnc32)CC1	10.38
O=C(Nc1cccc(-c2ccc(NCCCN3CCCC3)nc2)c1)c1ccccc1	7.66
O=C(Nc1nc(-c2ccccn2)cs1)C1CC1c1ccccc1F (stereo not given)	3.89
O=C(NCCN1CCCC1)c1cc(NCCCCN2CCC(F)(F)CC2)nc2ccc(Cl)cc12	8.02
CCCCN(CCCC)c1c(C#N)cc(S(=O)(=O)Nc2ccccc2)cc1C#N	-2.29
O=C(c1cc2ccccc2o1)N1CCN(Cc2ccc3c(c2)OCO3)CC1	11.22
